Most compounds without a hit are left out; they make up all but 8% or so of the library.
KB-3-1 tox: qHTS assay for MDR1-selective chemotherapeutics: Primary screen using the parental adenocarcinoma cell KB-3-1; KB-3-1 viability, CellTiter-Glo ATP luminescence, 72 h; Potency, µM (highest dose often 46.1 µM), hits mostly cytotoxic; actives 1.4% (n = 400,000); further: on the % scale 0 is the no-effect control and ±100 the full control effect; nearly all actives have a fitted effect of over 60% in size
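Cytotoxicity in the drug-sensitive parental line KB-3-1 was scored as loss of CellTiter-Glo luminescence following 72 h incubation with compound. Values come from curve fitting of normalized concentration-response data.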
MCF10A rerep: A quantitative high throughput screen for small molecules that induce DNA re-replication in MCF 10a normal breast cells; MCF 10A DNA re-replication, Hoechst nuclear intensity, 48 h; Potency, µM (doses to about 46.1 µM), without a hit: at the highest dose activity, positive = re-replication, usual class: activators; actives 2.9% (n = 350,000); AID 624296, 2012; further: % of control where 0% means no effect; nearly all actives have a fitted effect of over 50% in size
HT1080NT lethal: qHTS for induction of synthetic lethality in tumor cells producing 2HG: qHTS for the HT-1080-NT fibrosarcoma cell line | HT-1080-NT fibrosarcoma viability, CellTiter-Glo ATP luminescence, 48 h | Potency, µM (top dose mostly 46.1 µM), without a hit: at the top dose activity, negative = less viability, actives largely listed as cytotoxic | actives 1.6% (n = 360,000) | AID 686970, 2013;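 further: NT is the 2HG producing partner of a matched IDH1 knockdown line; 0% = DMSO-treated cells and -100% = media-only wells without cells; nearly all actives have a fitted effect of over 55% in size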
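HT-1080-NT; 750 cells/well; 5% FBS RPMI; 48 h compound, 37 degrees C; CellTiter-Glo luminescence; curve fitting and curve-class assignment.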
KB-V1 cytotox: qHTS assay for MDR1-selective chemotherapeutics: Primary screen using the drug-selected MDR subline cells KB-V1; Potency, µM (series often up to 46.1 µM), usual class: cytotoxic; KB-V1 MDR cells viability, CellTiter-Glo, 72 h; actives 3.4% (n = 400,000); AID 1347076, 2019; further: on the % scale 0 is the no-effect control and ±100 the full control effect; nearly all actives have a fitted effect of over 60% in size
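KB-V1, DMEM (no phenol red) + 10% FBS; cpd pin-transferred, titration series; 72 h, 37 degrees C; CellTiter-Glo, luminescence. Data normalized, curve-fit.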
SW480 rerep: A quantitative high throughput screen for small molecules that induce DNA re-replication in SW480 colon adenocarcinoma cells | SW480 DNA re-replication, Hoechst DNA content imaging, 48 h | Potency, µM (series often up to 46.1 µM), for inactives: at the highest dose re-replication activation, hits mostly activators | actives 1.8% (n = 340,000) | AID 624297, 2012; further: % of control where 0% means no effect; nearly all actives have a fitted effect of over 55% in size
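Compounds, transferred as 23 nL by pin tool, were incubated with cells for 48 hr; DNA content per nucleus was then quantified by Hoechst staining and fluorescence plate imaging.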
HT1080 IDH1KD tx: qHTS for induction of synthetic lethality in tumor cells producing 2HG: qHTS for the HT-1080-IDH1KD cell line. HT-1080 IDH1 knockdown viability, ATP luminescence, 48 h. Potency, µM (highest dose often 46.1 µM), for the others: at the highest dose activity, negative = toxicity, hits mostly cytotoxic. actives 2% (n = 360,000);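 further: 0% = DMSO wells and -100% = cell-free medium wells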
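IDH1KD HT-1080 cells, 750/well, RPMI + 5% FBS; compound pinned after 2 h settling; 48 h, 37 °C; CellTiter-Glo luminescence; % activity normalised to DMSO and no-cell wells; curves fitted, classed by r2 and efficacy.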
* hit, by the source's call; i = inactive; ? = inconclusive; . = no result given; [ ] = another dose, or the depositor's remark. The call rests on the fitted dose curve; in most records, active means well fitted curve in the direction sought with a large enough effect; inconclusive means small, poorly fitted or top-dose-only effect, or another doubt; inactive means no such curve, though single readings can be large; an effect the other way counts as inactive or inconclusive. Potency means the concentration at half of the fitted maximal effect.

SMILES | KB-3-1 tox | MCF10A rerep | HT1080NT lethal | KB-V1 cytotox | SW480 rerep | HT1080 IDH1KD tx
CN(C)c1c(Cl)cc(/C=C2\C=Cc3ccccc32)cc1Cl | i | . | . | i | . | .
Brc1ccccc1OCCCCn1cnc2ccccc21 | 5.2µM* | ? | -16% | ? | 3% | ?
NCCCC(N)CC(=O)NC1CNC(=O)C(C2CC(O)N=C(N)N2)NC(=O)/C(=C/NC(N)=O)NC(=O)C(CO)NC(=O)C(CO)NC1=O (centres undefined) | . | -1% | . | . | -4% | .
CC(=O)NC1=NN(C(C)=O)C(C)(c2ccccc2)S1 (centres undefined) | 8.2µM* | -4% | 2µM* | 7.3µM* | -7% | 7.1µM*
Cc1cccc(N2CCN(c3nc4ccc(C(=O)c5ccccc5)cc4n4cnnc34)CC2C)c1 (centres undefined) | i | . | . | i | . | .
COc1ccc(NC(=O)Cn2cc(C(=O)c3ccccc3OC)c(=O)c3ccc(C)nc32)cc1OC | i | . | . | i | . | .
N/C(=N\OC(=O)c1ccc2c(c1)OCO2)c1ccc(Cl)cc1 | i | 16µM* | 7% | i | ? | ?
COc1ccc(/C=C2/CC/C(=C\c3ccc(OC)c(OC)c3OC)C2=O)c(OC)c1OC | i | 9% | 6% | 2.1µM* | ? | -4%
CCOc1cnn(-c2cc(Oc3ccc(C)cc3)ncn2)c(=O)c1Cl | i | -4% | 9% | i | -1% | 9%
Cc1ccc(-c2csc(NC(=O)c3ccc4c(=O)n5c(nc4c3)CCCCC5)n2)cc1 | i | ? | 12% | 10µM* | . | 3%
COc1cc2c(cc1Cl)/C(=C\CCN(C)C)c1ccccc1S2 | ? | ? | ? | 16µM* | ? | ?
COc1ccc(CN2CCN(CC3CC3)CC2CCO)c(C)c1C (centres undefined) | i | 26µM* | -11% | i | -42% | -9%
COc1cc(/C=N/NC(=O)c2nc(-c3ccccc3)n(-c3ccccc3)n2)ccc1O | i | -2% | -4% | i | -12% | 7%
O=C(NCC(c1ccco1)S(=O)(=O)c1cccs1)c1ccc(C(F)(F)F)cc1 (centres undefined) | i | . | . | ? | . | .
CC1(C)NC(=O)N(CCCCOc2ccc3ccccc3c2Cl)C1=O | ? | ? | ? | 21µM* | 4% | 10µM*
O=S1(=O)c2ccc(Br)cc2N2CCC[C@@H]2CN1Cc1ccc(Cl)cc1 | i | ? | 6% | ? | ? | 5%
Cc1nn(-c2ccccc2)c(N)c1N=Nc1ccc(Cl)cc1 | i | ? | ? | ? | ? | ?
O/N=C(/C[n+]1csc2ccccc21)c1ccccc1 | ? | . | . | i | . | .
CC(NNC(=O)c1ccccc1)c1ccccc1 (centres undefined) | . | -3% | . | . | 0% | .
CCOc1ccc(Nc2nc3c(c(=O)[nH]2)CCCC3)cc1 | i | 8% | 17% | 18µM* | ? | 12%
Brc1ccc2nc(-c3ccco3)c(Cc3ccccc3)n2c1 | i | . | ? | i | . | ?
COc1ccc(-c2n(CC(=O)OC3CC(C)CCC3C(C)C)c3ccccc3[n+]2C)cc1 (centres undefined) | ? | ? | 6.5µM* | ? | -37% | 5.8µM*
Cc1cccc(NC(=O)CSc2nc3ccccc3c3nc(CCn4cncc4C)nn23)c1 | i | . | . | i | . | .
COc1cc(/C=C2/SC(=O)NC2=O)ccc1OC(=O)c1ccco1 | 10µM* | ? | -6% | ? | 0% | -22%
CCOc1ccc(CCNC(=O)CCCc2nnc3n(CC)c(=O)c4sccc4n23)cc1OCC | i | . | . | i | . | .
SMILES | KB-3-1 tox | MCF10A rerep | HT1080NT lethal | KB-V1 cytotox | SW480 rerep | HT1080 IDH1KD tx
O=C(C1CC1)N1c2ccccc2Sc2ccccc21 | 21µM* | ? | ? | ? | ? | 18µM*
COc1ccc(NS(=O)(=O)c2ccc(OC)c(N(C)S(=O)(=O)c3ccc(Cl)cc3)c2)cc1 | i | 3% | 14µM* | ? | 9% | ?
CCOc1ccc2c(c1)OC(c1ccc(OC)cc1)(C(F)(F)F)NC2=O (centres undefined) | 5.2µM* | 2.3µM* | ? | 5.2µM* | 5.2µM* | 4.6µM*
COc1ccc(S(=O)(=O)N2CCc3ccccc32)cc1C(=O)Nc1ccc(C(N)=O)cc1 | ? | 23µM* | ? | i | 6% | ?
O=C(COc1ccc(F)cc1)Nc1ccc(S(=O)(=O)N(Cc2ccccc2)c2ccccc2)cc1 | ? | . | . | i | . | .
Cn1c(SCC(=O)Nc2ccccc2)nc2c([nH]c3ccccc32)c1=O | i | 18µM* | -4% | i | -12% | -3%
Cc1cc(C)c2nc(C(F)(F)F)nc(NCCCN3CCOCC3)c2c1 | ? | ? | 18µM* | 3.7µM* | ? | 16µM*
CCOC(=O)c1c(NC(=O)/C=C/c2ccc3c(c2)OCO3)sc(C)c1CC | 21µM* | 8.2µM* | -2% | i | 2% | -6%
COCCn1c(=N)c(S(=O)(=O)c2ccc(F)cc2)cc2c(=O)n3cccc(C)c3nc21 | i | 3.7µM* | 4% | i | ? | 8%
Cc1c(Cl)cccc1NC(=O)Cn1cnc2nc3c(cc2c1=O)CCCC3 | i | . | . | ? | . | .
Cc1ccc(C(=O)N/N=C/c2ccc(-c3ccc(Br)cc3[N+](=O)[O-])o2)o1 | i | 5.8µM* | -1% | i | -3% | ?
Cc1cccc(NC(=O)C2CCN(c3ncnc4c3nc3n4CCCCC3)CC2)n1 | i | 1% | -2% | ? | -16% | -15%
CN(C)c1cc[n+](CC(=O)Nc2c(Cl)cc(Cl)cc2Cl)cc1 | 8.2µM* | -2% | -7% | i | -140% | -27%
Cc1cc(C)cc(NS(=O)(=O)c2ccc(N3CCCCS3(=O)=O)cc2)c1 | i | . | . | ? | . | .
CCCCCCCCCCCCCCCC[n+]1ccc(/C=N/O)cc1 | 2.9µM* | 2.6µM* | 21µM* | i | 21µM* | 23µM*
COc1ccc(NC(=O)CNS(=O)(=O)c2ccc(Cl)cc2)cc1OC | i | -12% | 0% | ? | 18µM* | -4%
CCn1c(C(=O)N2CCCC(C(=O)NCCc3ccc(C)cc3)C2)cc2sccc21 (centres undefined) | ? | ? | ? | 16µM* | ? | ?
Cc1ccc(C)c(N(CC(=O)N/N=C/c2ccc(-c3ccc([N+](=O)[O-])cc3)o2)S(=O)(=O)c2ccccc2)c1 | i | 14% | -3% | i | -2% | -4%

Assay outcomes: PubChem BioAssay, National Center for Advancing Translational Sciences (NCATS)
